From the supplement of paper PMC6555819

Each sequence was assayed on PXR:RXRa (NR concentration 270 nM, RXRa partner concentration 90 nM) (assay: PBM binding z-score (relative to random genomic background probes); higher = stronger binding; sequences stand for … in GC…GCGATTGACAGCGTAGAATGAAGG).
Summary of the method: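 For binding z-scores, the reference was random background probes on custom Agilent 4×180K protein-binding microarrays. These arrays were incubated 1 h with ligand-free nuclear receptor dimers in PBS pH 7.4, 2% milk, 0.02% Triton X-100, 1 mM DTT, 0.2 mg/mL BSA and 0.4 mg/ml salmon testes DNA. Fluorescence was scanned after antibody detection of each partner (one per run) and regression-normalized.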

Sequence	PBM binding z-score
TAGACTAGGTCATTCAGGGGCCAGTATAGAAAGC	2.21
TGTGCTAGGTCAGTTGGTCAGCTAACGAGCTGCC	0.0475
TTACCACGGTGAAGGTCGTTGATCCCTCTGTAGA	1.13
TTACCAAGGTGAGCTGAGGTCGTTCATCCAACTC	5.33
ATCGGAAGGTCGACGAGGTGAGTATACACCGTTT	1.38
CCAGACAGGTGAAAGGTAACTTAGTCTGGTACGC	0.936
AGTCAAAGTTCAGGGCGAGGTAACGTAAAGCACG	3.19
TCTGGTTGGTCACGGAGGTCACACACGACGGGTA	4.9
TTACCAAGGTTAAGGTCGTTGATCCCTCTGTAGA	3.04
CCTCGGAGGACAAGAGGAGGTCAGAGCTGCCAGA	1.71
GCTTACGGGTCAAAGGATATAGCATGAATAGAAT	3.09
CGTCCAAGGTAAAAGGTCAGTGAAGAGATGACGG	3.83
CGTCCAAGGTCAGGGTCAGTGAAAGAGACTCGAA	3.7
ATCTCTAGGTAAAGTTCGGTGAAAGATCGATAGA	0.633
CAAACTAGGTCGAGGTCAAAGTCGGTTTGTGCCA	5.34
CCTAACGGGTCACGAGGTTATAGCACGACGAGCG	4.45
CAAACTAGGTCACGAAAGGCCAAAGTCGAATGAC	4.77
CGTGCAAGGTCAATGCTAGGTCAGTGAAAGCATT	4.91
CCTACTGGGCCATTCAGAGGTCATTGAGCATATG	4.88
ATACCAAGGTGATGGTGAGGTCGTTGATACTAAC	2.71
CCTTACGGGTCACGAGGTTACAGCACGACGAGCG	5
GATACAGGGTCAGCTAGAGGCCAGAGTATGGAAA	3.49
